From PubChem BioAssay (Tox21) come the findings set out here.

Inconclusive results are not listed. The source made the active and inactive calls. Unless noted, calls come from the whole dose curve; as a rule, active = well fitted cell-killing curve with a large enough effect in the repeat runs; inconclusive = weak or mixed curves, or effect the other way; inactive = flat fitted curve, though single readings scatter.
% is set by controls: 0 for no effect and ±100 for the full control effect; potency is the fitted concentration of half-maximal effect.

The first assay has as its system estrogen-related receptor alpha (ERRalpha) with PGC-1alpha coactivator, human. Kind of assay: qHTS assay to identify small molecule antagonists of the estrogen related receptor signaling pathway with the pleiotropic PPARgamma coactivator (PGC) (AID 1224821; calls by dose curve; note: nearly all actives have a fitted effect of over 50% in size;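 for activity change, negative = inhibition: lower luminescence signal means antagonism of PGC/ERR signalling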). The following applies: ERR/PGC reporter cell line, luciferase, antagonist mode; series mostly up to 46.1 µM; activity change, negative = inhibition: at the top concentration. Summed up:
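PGC/ERR reporter cells; 6 h pre-incubation 37 C/5% CO2; pin-tool compound in DMSO, 18 h 37 C; One-Glo added, 30 min RT; luminescence read. qHTS antagonist mode.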
On the technique in general: In qHTS, concentration-response curves come from the screen itself.
Turning to `CCCCC[C@H](CC(=O)NO)C(=O)N[C@H](C(=O)N1CCC[C@H]1CO)C(C)C`, the Potency was 10.2 µM (active).
As to `N[C@H](CO)C(=O)O`, the “activity change, negative = inhibition” value is 6.98% (inactive).
On to `C[N+](C)(C)CC=O`, for which the “activity change, negative = inhibition” value is -0.217% (inactive).
Regarding `CC(=O)N[C@H](C(=O)O)C(C)(C)SN=O`, the “activity change, negative = inhibition” value is 5.88% (inactive).
On the same count and under the same terms, as for `O=C1OC(=O)C2C3CCC(O3)C12` (stereo not given), the figure is 83.2% (inactive); as for `O=c1cc(-c2ccccc2)oc2c(O)c(O)ccc12`, 8.71% (inactive).

System in the next assay: not listed separately
Description: qHTS assay to identify small molecule antagonists of the estrogen related receptor signaling pathway with the pleiotropic PPARgamma coactivator (PGC) cell viability counter screen (AID 1224822;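 note: viability read after 17.5 h compound exposure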). The following applies: ERR/PGC reporter cell line viability counter screen; series mostly up to 46.1 µM; viability change, negative = cytotoxic: at the top concentration. In short, it runs like this: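 Viable cell signal (CellTiter-Fluor, 30 min, 37 C/5% CO2) was measured in PGC/ERR cells after a 17.5 h compound incubation.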
For the compound `CC(N)(Cc1ccc(O)cc1)C(=O)O` (stereo not given), the “viability change, negative = cytotoxic” value is -1.74% (inactive).
As for `NC/C=C\C(=O)O`, the “viability change, negative = cytotoxic” value was 2.74% (inactive).
On the same count and under the same terms, as for `COCc1nc2c([nH]1)c(=O)n(C)c(=O)n2CC(C)C`, the figure is 12.4% (inactive); as for `O=C(/C=C/c1ccc(O)c(O)c1)OCCc1ccccc1`, -22.7% (inactive).
`O=C1NC(=O)/C(=C/c2ccc(-c3ccc(F)cc3O)o2)S1`: the “viability change, negative = cytotoxic” value was -2.75% (inactive).
Still for that read-out and setting: as for `CCOC(=O)C1=C(O)C(=O)N(Cc2ccccc2)C1`, the figure is 6.25% (inactive).
For `COC1(C2=NCCN2)COc2ccccc2O1` (stereo not given), the “viability change, negative = cytotoxic” value is 7.28% (inactive).
The same measure, in the same setting: in the case of `O=C(OCCN1CCOCC1)C1(c2ccccc2)CCCCC1` it was -4.62% (inactive).
Take `O=C1c2ccccc2C(=O)c2c(NCCc3ccc(O)cc3)ccc(NCCc3ccc(O)cc3)c21`: the Potency is 11.9 µM (active).
As for `COc1ccc(/C=C2\COc3ccc(C)cc3C2=O)cc1O`, the “viability change, negative = cytotoxic” value is -25.4% (inactive).
For `N=c1ccn2c(n1)O[C@H]1C(O)[C@@H](CO)O[C@H]12` (stereo not given in full), the “viability change, negative = cytotoxic” value was 8.72% (inactive).
The same measure, in the same setting: as for `CC(=O)N[C@@H](Cc1c[nH]c2ccccc12)C(=O)OCc1cc(C(F)(F)F)cc(C(F)(F)F)c1`, the figure is 6.18% (inactive).
For `CCNC(=O)[C@H]1O[C@@H](n2cnc3c(N)nc(NCCc4ccc(CCC(=O)O)cc4)nc32)[C@H](O)C1O` (stereo not given in full), the “viability change, negative = cytotoxic” value was 8.05% (inactive).
With `CC1(C)CCC2=C(O1)c1ccccc1C(=O)C2=O`, the Potency is 18.8 µM (active).
